The list is not random: actives were taken first. Their share in the collection is about 1.6%.
TNFa cytotox: HUVEC cytotoxicity counter-screen, TNF alpha stimulated; HUVEC TNFalpha-stimulated, Hoechst cell count, imaging; cell count reduction, % at 2 µM; 93,000 compounds, 0.17% hits;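 active = cell count reduction exceeding the screen mean by over 5 SD, scaled to untreated wells per plate, cut at about 78% in these data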;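 also: cells counted after 24 h of TNF alpha exposure following the 1 h pretreatment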
HUVEC tox IL1B: toxic to HUVEC cells under IL-1B stimulation; HUVEC cell count loss, Hoechst imaging, IL-1B stimulated; cell count reduction, % at 2 µM; 94,000 compounds, 0.41% hits; AID 845;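 active = cell count reduction more than 3 SD above the screen-wide mean, cut at about 70% in these data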;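 also: normalized per plate to untreated control cells as the no-loss baseline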
VCAM1 TNFa inh: reduces TNF alpha induced VCAM1 expression in HUVEC | AID 802 | 95,000 compounds, 0.48% hits | HUVEC TNFa-induced VCAM-1 immunofluorescence, high-content imaging | inhibition, % at 2 µM;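 active = inhibition above the batch mean plus 3 SD, with images confirmed as a hit by eye, cut at about 37% in these data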;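 also: 0% = TNF-stimulated DMSO wells and 100% = unstimulated control wells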
IL1B NFkB pot: enhances IL-1B driven NFkB nuclear translocation | HUVEC IL-1B NFkB p65 nuclear translocation imaging | activation, % at 2 µM | 94,000 compounds, 0.3% hits | AID 819;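 active = activation above 40%, about the mean plus 3 SD, also judged a hit on visual image review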;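 also: percent activation is computed from the nuclear over cytoplasmic p65 intensity ratio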
IL1B NFkB inh: blocks IL-1B driven NFkB nuclear translocation in HUVEC cells. HUVEC IL-1B NFkB p65 nuclear translocation imaging. inhibition, % at 2 µM. 94,000 compounds, 0.43% hits. AID 796;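 active = inhibition above about 30% together with a positive call from visual inspection of the well image, limit read from the data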;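 also: nuclear over cytoplasmic p65 intensity ratio measured by imaging; 0% = IL-1B stimulated DMSO wells and 100% = unstimulated DMSO wells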
E-sel TNF inh: TNF alpha driven E-selectin expression inhibition; HUVEC TNFa-induced E-selectin immunofluorescence, high content; inhibition, % at 2 µM; 120,000 compounds, 0.71% hits; AID 1246;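 active = inhibition above the batch mean plus 3 SD, and confirmed as a hit on visual image review, cut at about 43% in these data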;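 also: 0% = TNF-stimulated DMSO wells and 100% = unstimulated control wells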
The depositor's hits bear a star; nt = no result given.

SMILES	TNFa cytotox	HUVEC tox IL1B	VCAM1 TNFa inh	IL1B NFkB pot	IL1B NFkB inh	E-sel TNF inh
Cc1ccccc1-n1nnnc1SCC(=O)NCC1CCCO1 (centres undefined)	nt	nt	nt	nt	nt	-47
Cc1cc2nnc(SC3CCCCN(C(=O)c4ccc(F)cc4)C3=O)n2c2ccccc12 (centres undefined)	-3	-137	-12	5	-5	-32
C=CCNC(=O)c1cc(Cl)cc(Cl)c1	nt	nt	nt	nt	nt	44
CC(=O)c1c(C)oc2ccc(N(C(C)=O)S(=O)(=O)c3ccc(Cl)c([N+](=O)[O-])c3)cc12	8	1	88*	-8	8	7
COc1ccc(CN(CC2CCCO2)C(=O)c2cc3sccc3n2C)c(OC)c1 (centres undefined)	nt	nt	nt	nt	nt	-26
CCn1cnc2scc(-c3ccccc3)c2c1=O	-10	-1	-9	3	-3	-21
O=C(N/N=C/c1cccc2ccccc12)c1n[nH]c2c1CCCC2	nt	nt	nt	nt	nt	-5
CCOC(=O)c1cc2c(ccn2C)n1CC(=O)N1CCC(Cc2ccccc2)CC1	nt	nt	nt	nt	nt	96*
N#CC1=C(N)C(C#N)(C#N)[C@H](c2ccncc2)[C@H]2CN(C(=O)OCc3ccccc3)CC=C12	nt	nt	nt	nt	nt	96*
Clc1ccc(Nc2nc3cccnc3s2)cc1	nt	nt	nt	nt	nt	72*
Cc1c(C(=O)Nc2ccncc2)oc2ccccc12	-17	0	2	12	-12	31
Cc1c(NC(=O)CN2CC(C)OC(C)C2)c(=O)n(-c2ccccc2)n1C (centres undefined)	2	12	16	11	-12	66*
CCCn1c(=NC(=O)c2ccco2)c(C(=O)OCC)cc2c(=O)n3ccccc3nc21	13	-13	-9	13	-13	58*
Cc1cc(OCc2ccc(F)cc2)nc(-c2ccccc2O)n1	80*	28	95*	-4	4	nt
N/C(Cc1cccs1)=N\OC(=O)COc1ccc(Br)cc1	-16	3	13	60*	-60	nt
FC(F)(F)c1cnc2c(-c3ccccc3)n[nH]c2c1	nt	nt	nt	nt	nt	68*
N/C(=N\c1nc(CSc2ccc(Cl)cc2)cc(=O)[nH]1)Nc1cccc2ccccc12	-4	1	-5	4	-4	70*
Cn1/c(=N/N=C/c2ccccn2)sc2ccccc21	nt	nt	nt	nt	nt	-16
CC1Oc2ccccc2C=C1/C=C1/SC(N2CCOCC2)=NC1=O (centres undefined)	13	0	52*	-10	10	0
COc1ccc(OCC(=O)O/N=C(\N)Cc2cccs2)cc1	nt	nt	nt	nt	nt	-21
Cc1ccc(NC(=O)NCc2ccc3c(c2)OCO3)cc1	4	6	-13	6	-6	3
CN(c1ccc(C(=O)Nc2ccc(CC#N)cc2)cc1)S(C)(=O)=O	nt	nt	nt	nt	nt	-23
CCOc1ccc(-c2noc(CCCC(N)=O)n2)cc1OC	-15	2	15	23	-23	1
Cc1ccc2c(c1)N(CC(=O)Nc1ccc3c(c1)OCCO3)C(=O)CO2	-2	91*	8	-99	99*	-4
CCOC(=O)c1c(NC(=O)CC2SC(N)=NC2=O)sc2c1CCCC2 (centres undefined)	0	-30	-8	8	-8	37
SMILES	TNFa cytotox	HUVEC tox IL1B	VCAM1 TNFa inh	IL1B NFkB pot	IL1B NFkB inh	E-sel TNF inh
COC(=O)CSc1nnc(-c2cccc(NC(=O)c3ccc(C)cc3)c2)n1C	-19	-21	-4	10	-10	-17
Cc1ccccc1Nc1scc(-c2ccc(Cl)cc2)[n+]1-c1ccccc1C	nt	nt	nt	nt	nt	0
COC(=O)C1=NN(c2cccc(C)c2)C2C(=O)N(c3ccccc3OC)C(=O)C12 (centres undefined)	nt	nt	nt	nt	nt	73*
CC(C)(C)NC(=O)NC(=O)CSc1ncn[nH]1	nt	nt	nt	nt	nt	100*
CC(C)(C)c1ccc(OCCCNCc2ccccc2)cc1	nt	nt	nt	nt	nt	95*
COc1ccc(OC)c(S(=O)(=O)N2CCN(C)CC2)c1	nt	nt	nt	nt	nt	-26
N#Cc1ccccc1CSc1ccc(-c2nc3ccccc3[nH]2)cn1	-1	13	-5	3	-3	-13
CN(c1ccc(C(=O)NCCSC(C)(C)C)cc1)S(C)(=O)=O	9	87*	6	-5	5	-3
CCC(=O)OC1c2ccccc2C(=O)N1Cc1ccccc1 (centres undefined)	-2	0	4	-6	6	nt
COc1ccccc1CNC(=O)CSc1nnc2ccc(-c3cccnc3)nn12	nt	nt	nt	nt	nt	84*
